{
  "source": "paper PMC5540273",
  "about": "(PLoS ONE, 2017);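 further: KINOMEscan kinase panel screen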",
  "data": [
    {"test_system": "T1, LZK", "T1 construct": "gene MAP3K13", "settings": "concentration: 1 μM,replicates: in singlicate; n = 1", "units": {"%Inh": "%"}, "values": [
      {"compound": "Cn1ccc2ncnc(Oc3ccc(NC(=O)Nc4cc(C(C)(C)C)on4)c(Cl)c3)c21", "%Inh": 0},
      {"compound": "CC(=O)Nc1ccc(-c2cc3ncnc(SCC(=O)O)c3s2)cc1", "%Inh": 0},
      {"compound": "CN(c1ccccc1CNc1nc(Nc2ccc3c(c2)CC(=O)N3)ncc1C(F)(F)F)S(C)(=O)=O", "%Inh": 0},
      {"compound": "FC(F)(F)c1cc(Br)cc(Nc2nccc(-c3cnn4ncccc34)n2)c1", "note": "[GW810578]", "%Inh": 0},
      {"compound": "O=C1NCCc2[nH]c(-c3ccncc3)cc21", "%Inh": 2},
      {"compound": "O=C(Nc1cccc(C(F)(F)F)c1)c1cccc(Oc2ccc3nccn3n2)c1", "%Inh": 20},
      {"compound": "Cc1ccc(CC(=O)N2CCc3cc(-c4cn(C)c5ncnc(N)c45)ccc32)cc1", "note": "[GSK2634758]", "%Inh": 24},
      {"compound": "COC(=O)c1cccc(NC(=O)NC2CCN(c3ccnc(NCc4ccc(F)cc4)n3)CC2)c1", "note": "[GSK1379860]", "%Inh": 0},
      {"compound": "Cn1ccc2ncnc(Oc3ccc(NC(=O)Nc4ccnc(C(F)(F)F)c4)c(Cl)c3)c21", "%Inh": 7},
      {"compound": "O=C(NOCC1CC1)c1cc(Br)c(F)c(F)c1Nc1ccc(I)cc1Cl", "%Inh": 9},
      {"compound": "COc1ccc(Nc2nccc(N3CCC(NC(=O)c4cccc(C#N)c4)C3)n2)cc1", "note": "(centres unmarked) [GSK1379730]", "%Inh": 0},
      {"compound": "COc1cccc(C2=C(Nc3cccc(Cl)c3)C(=O)NC2=O)c1", "note": "[SB-341556]", "%Inh": 0},
      {"compound": "Cc1n[nH]c2cc(Nc3ccnc(Nc4cccc(CN5CCOCC5)c4)n3)ccc12", "note": "[GW682569]", "%Inh": 31},
      {"compound": "C[C@@H]1CNc2c(sc3ccc4nc(-c5ccncc5)ccc4c23)C(=O)N1", "%Inh": 0}
    ]}
  ]
}
